This note sets out measurements from ChEMBL document CHEMBL2218924, “A broad activity screen in support of a chemogenomic map for kinase signalling research and drug discovery” (Biochem J, 2013).

In experiment [1] the target is T1, Testis-specific serine/threonine-protein kinase 1 (Homo sapiens) (UniProt Q9BXA7).
T1 sequence (whole entry): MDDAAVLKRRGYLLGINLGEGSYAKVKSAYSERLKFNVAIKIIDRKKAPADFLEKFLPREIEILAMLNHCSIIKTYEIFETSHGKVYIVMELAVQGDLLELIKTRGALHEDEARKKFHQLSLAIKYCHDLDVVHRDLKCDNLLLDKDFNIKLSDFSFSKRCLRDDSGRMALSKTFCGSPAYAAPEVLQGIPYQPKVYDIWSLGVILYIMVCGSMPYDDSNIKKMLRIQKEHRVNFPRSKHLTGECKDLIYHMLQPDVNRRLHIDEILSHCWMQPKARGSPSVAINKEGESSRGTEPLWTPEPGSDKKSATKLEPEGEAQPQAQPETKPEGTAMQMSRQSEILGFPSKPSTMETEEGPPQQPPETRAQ
As to conditions: at 1 µM.

The target of experiment [2] is T1, Testis-specific serine/threonine-protein kinase 1 (Homo sapiens). As to conditions: at 10 µM.
The target of experiment [3] is T2, Testis-specific serine/threonine-protein kinase 2 (Homo sapiens) (UniProt Q96PF2).
T2 sequence (whole entry): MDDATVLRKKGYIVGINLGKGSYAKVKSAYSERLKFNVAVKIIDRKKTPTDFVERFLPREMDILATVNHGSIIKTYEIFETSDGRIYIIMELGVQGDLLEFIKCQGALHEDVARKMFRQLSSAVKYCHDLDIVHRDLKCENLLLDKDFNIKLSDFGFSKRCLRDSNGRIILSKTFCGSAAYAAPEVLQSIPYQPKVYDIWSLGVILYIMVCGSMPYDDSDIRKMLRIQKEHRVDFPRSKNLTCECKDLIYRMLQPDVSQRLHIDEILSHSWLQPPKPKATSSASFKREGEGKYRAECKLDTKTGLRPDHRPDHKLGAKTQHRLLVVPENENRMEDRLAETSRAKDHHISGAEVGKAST
As to conditions: at 10 µM.

For experiment [4], the target named is T3, Tyrosine-protein kinase Tec (Homo sapiens) (UniProt P42680).
T3 sequence (whole entry): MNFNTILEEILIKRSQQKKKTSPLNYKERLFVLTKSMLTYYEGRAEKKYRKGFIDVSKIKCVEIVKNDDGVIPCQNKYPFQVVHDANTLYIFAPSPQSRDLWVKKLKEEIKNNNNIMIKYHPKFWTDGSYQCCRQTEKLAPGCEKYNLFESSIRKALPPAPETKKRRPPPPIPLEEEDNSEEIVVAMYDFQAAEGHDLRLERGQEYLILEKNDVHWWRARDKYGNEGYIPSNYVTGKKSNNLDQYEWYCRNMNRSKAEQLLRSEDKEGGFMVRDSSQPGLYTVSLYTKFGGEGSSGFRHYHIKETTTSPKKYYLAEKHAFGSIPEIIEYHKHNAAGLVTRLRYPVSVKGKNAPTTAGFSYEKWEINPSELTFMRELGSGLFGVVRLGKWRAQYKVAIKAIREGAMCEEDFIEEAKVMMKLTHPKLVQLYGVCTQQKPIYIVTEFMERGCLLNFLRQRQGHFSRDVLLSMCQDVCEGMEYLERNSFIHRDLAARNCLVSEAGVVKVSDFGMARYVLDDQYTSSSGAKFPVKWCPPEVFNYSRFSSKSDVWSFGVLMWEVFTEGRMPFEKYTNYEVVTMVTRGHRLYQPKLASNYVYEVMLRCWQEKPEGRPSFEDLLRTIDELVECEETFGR
As to conditions: at 1 µM.

The target of experiment [5] is T3, Tyrosine-protein kinase Tec (Homo sapiens). As to conditions: at 10 µM.
Experiment [6] has as its target Angiopoietin-1 receptor (Homo sapiens) (UniProt Q02763). As to conditions: at 1 µM.
Experiment [7] has the same target. As to conditions: at 10 µM.
Experiment [8] concerns the target High affinity nerve growth factor receptor (Homo sapiens) (UniProt P04629). As to conditions: at 1 µM.
For experiment [9] the target is unchanged. As to conditions: at 10 µM.
For experiment [10], the target named is BDNF/NT-3 growth factors receptor (Homo sapiens) (UniProt Q16620). As to conditions: at 1 µM.
The target is the same in experiment [11]. As to conditions: at 10 µM.
Experiment [12] addresses T4, Tyrosine-protein kinase TXK (Homo sapiens) (UniProt P42681).
T4 sequence (whole entry): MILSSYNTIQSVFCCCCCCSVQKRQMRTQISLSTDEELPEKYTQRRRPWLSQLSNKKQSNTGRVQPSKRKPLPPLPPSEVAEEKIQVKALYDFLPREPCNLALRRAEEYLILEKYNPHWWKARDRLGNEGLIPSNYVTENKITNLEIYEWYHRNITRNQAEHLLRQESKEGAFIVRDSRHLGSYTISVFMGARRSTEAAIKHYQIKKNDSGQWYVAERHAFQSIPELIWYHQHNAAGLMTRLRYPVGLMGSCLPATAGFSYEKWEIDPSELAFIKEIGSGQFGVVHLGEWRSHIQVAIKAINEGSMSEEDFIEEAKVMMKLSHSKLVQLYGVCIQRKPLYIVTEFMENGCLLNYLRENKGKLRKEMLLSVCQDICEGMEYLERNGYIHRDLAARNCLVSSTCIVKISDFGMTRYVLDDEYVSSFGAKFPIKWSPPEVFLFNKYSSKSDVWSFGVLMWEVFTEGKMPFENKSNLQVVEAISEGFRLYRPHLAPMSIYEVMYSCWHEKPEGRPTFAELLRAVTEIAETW
As to conditions: at 1 µM.

The target in experiment [13] is T4, Tyrosine-protein kinase TXK (Homo sapiens). As to conditions: at 10 µM.
Experiment [14] concerns the target T5, Serine/threonine-protein kinase ULK2 (Homo sapiens) (UniProt Q8IYT8).
T5 sequence (whole entry): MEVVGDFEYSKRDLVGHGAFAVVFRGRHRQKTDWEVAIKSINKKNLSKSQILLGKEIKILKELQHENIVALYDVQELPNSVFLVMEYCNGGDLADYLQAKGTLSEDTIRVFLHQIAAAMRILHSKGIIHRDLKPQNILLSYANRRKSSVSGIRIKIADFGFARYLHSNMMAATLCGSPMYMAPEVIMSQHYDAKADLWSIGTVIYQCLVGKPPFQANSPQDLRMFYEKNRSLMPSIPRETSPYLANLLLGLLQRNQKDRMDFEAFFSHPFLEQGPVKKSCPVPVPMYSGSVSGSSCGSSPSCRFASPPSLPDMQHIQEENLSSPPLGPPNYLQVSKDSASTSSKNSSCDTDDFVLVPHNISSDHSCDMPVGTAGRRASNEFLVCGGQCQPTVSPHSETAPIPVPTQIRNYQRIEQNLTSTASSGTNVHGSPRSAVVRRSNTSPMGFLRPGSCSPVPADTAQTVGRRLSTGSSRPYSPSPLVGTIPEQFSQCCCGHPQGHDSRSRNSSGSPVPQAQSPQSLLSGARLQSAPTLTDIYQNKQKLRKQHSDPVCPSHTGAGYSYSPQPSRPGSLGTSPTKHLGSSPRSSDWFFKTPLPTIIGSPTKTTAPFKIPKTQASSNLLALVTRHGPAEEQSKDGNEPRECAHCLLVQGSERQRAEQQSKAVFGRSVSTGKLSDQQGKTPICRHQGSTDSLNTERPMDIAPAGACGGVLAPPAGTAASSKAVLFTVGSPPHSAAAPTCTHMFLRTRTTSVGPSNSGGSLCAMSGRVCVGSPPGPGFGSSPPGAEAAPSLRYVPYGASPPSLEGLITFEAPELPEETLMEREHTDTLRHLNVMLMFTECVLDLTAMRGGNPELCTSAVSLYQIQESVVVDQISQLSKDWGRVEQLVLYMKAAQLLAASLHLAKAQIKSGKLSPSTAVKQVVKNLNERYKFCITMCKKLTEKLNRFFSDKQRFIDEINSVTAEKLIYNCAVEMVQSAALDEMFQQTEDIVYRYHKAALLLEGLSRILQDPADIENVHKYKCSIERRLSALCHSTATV
As to conditions: at 1 µM.

The target in experiment [15] is T5, Serine/threonine-protein kinase ULK2 (Homo sapiens). As to conditions: at 10 µM.
For experiment [16], the target named is T6, Serine/threonine-protein kinase ULK3 (Homo sapiens) (UniProt Q6PHR2).
T6 sequence (whole entry): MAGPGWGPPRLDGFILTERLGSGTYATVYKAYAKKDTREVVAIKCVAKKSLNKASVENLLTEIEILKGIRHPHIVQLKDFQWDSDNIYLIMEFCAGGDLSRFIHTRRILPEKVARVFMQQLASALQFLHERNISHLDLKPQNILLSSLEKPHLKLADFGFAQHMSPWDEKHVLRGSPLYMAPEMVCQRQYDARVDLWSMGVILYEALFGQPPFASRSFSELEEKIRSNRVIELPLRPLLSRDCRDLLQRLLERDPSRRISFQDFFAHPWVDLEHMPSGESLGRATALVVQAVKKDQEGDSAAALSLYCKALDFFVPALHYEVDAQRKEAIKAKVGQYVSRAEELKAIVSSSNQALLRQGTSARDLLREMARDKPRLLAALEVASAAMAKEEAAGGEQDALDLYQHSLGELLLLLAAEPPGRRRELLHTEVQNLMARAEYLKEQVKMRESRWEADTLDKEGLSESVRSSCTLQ
As to conditions: at 1 µM.

For experiment [17], the target named is T6, Serine/threonine-protein kinase ULK3 (Homo sapiens). As to conditions: at 10 µM.
Experiment [18] deals with Serine/threonine-protein kinase VRK2 (Homo sapiens) (UniProt Q86Y07). As to conditions: at 1 µM.
The target is the same in experiment [19]. As to conditions: at 10 µM.
Experiment [20] concerns the target Serine/threonine-protein kinase WNK2 (Homo sapiens) (UniProt Q9Y3S1). As to conditions: at 1 µM.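 Further: residual WNK2 kinase activity expressed as percent of uninhibited control, assayed in MOPS buffer at pH 7.0 containing EDTA.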

Structures are written as SMILES.

Angiopoietin-1 receptor (Homo sapiens), sequence (Q02763 whole entry): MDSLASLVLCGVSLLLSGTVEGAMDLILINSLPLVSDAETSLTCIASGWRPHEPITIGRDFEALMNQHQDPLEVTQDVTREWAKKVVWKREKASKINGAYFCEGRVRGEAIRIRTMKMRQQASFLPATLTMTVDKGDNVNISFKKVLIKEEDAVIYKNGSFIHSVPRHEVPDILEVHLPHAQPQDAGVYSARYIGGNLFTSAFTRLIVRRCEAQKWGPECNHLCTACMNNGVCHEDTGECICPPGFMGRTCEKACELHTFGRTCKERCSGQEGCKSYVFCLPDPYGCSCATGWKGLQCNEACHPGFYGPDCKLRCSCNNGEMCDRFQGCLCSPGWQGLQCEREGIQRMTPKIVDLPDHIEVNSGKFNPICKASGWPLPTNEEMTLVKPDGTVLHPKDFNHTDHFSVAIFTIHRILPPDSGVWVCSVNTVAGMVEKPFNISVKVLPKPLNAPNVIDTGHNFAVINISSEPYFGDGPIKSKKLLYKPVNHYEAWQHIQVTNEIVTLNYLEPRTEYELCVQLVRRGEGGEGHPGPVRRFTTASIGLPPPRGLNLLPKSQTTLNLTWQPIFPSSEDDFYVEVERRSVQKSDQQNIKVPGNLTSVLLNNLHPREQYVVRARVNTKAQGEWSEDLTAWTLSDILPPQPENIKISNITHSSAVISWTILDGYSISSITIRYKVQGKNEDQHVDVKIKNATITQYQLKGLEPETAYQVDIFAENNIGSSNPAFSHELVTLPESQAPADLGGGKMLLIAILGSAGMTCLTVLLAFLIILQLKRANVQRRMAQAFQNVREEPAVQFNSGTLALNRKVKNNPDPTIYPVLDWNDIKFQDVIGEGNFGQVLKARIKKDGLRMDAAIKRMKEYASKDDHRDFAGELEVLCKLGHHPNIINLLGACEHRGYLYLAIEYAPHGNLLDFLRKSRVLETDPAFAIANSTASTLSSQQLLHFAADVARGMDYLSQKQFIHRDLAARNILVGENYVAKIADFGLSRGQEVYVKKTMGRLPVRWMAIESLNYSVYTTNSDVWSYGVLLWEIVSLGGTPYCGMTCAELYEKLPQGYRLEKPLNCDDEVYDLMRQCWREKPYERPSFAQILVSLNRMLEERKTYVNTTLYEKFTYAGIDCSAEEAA
BDNF/NT-3 growth factors receptor (Homo sapiens), sequence (Q16620 32-822 limits assumed): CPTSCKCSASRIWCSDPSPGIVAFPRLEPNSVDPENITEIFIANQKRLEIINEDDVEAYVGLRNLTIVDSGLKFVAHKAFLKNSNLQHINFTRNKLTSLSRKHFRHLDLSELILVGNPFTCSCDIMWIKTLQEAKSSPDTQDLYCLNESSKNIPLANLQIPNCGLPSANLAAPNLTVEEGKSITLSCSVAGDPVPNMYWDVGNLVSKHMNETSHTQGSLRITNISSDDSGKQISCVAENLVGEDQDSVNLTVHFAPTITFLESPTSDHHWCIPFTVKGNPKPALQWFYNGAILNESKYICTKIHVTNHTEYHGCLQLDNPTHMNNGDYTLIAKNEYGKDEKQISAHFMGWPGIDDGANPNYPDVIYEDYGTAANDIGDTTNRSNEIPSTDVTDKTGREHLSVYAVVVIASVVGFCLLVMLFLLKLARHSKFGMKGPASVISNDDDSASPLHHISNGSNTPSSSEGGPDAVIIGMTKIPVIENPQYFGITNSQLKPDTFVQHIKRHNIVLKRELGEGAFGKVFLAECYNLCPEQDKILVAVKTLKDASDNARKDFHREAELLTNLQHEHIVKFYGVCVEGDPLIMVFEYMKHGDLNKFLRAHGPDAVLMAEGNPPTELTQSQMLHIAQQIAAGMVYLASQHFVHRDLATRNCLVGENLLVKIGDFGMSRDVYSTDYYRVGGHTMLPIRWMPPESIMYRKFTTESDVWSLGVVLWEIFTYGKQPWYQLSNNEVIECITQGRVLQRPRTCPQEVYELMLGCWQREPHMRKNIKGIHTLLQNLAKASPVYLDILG
Serine/threonine-protein kinase WNK2 (Homo sapiens), sequence (Q9Y3S1 whole entry): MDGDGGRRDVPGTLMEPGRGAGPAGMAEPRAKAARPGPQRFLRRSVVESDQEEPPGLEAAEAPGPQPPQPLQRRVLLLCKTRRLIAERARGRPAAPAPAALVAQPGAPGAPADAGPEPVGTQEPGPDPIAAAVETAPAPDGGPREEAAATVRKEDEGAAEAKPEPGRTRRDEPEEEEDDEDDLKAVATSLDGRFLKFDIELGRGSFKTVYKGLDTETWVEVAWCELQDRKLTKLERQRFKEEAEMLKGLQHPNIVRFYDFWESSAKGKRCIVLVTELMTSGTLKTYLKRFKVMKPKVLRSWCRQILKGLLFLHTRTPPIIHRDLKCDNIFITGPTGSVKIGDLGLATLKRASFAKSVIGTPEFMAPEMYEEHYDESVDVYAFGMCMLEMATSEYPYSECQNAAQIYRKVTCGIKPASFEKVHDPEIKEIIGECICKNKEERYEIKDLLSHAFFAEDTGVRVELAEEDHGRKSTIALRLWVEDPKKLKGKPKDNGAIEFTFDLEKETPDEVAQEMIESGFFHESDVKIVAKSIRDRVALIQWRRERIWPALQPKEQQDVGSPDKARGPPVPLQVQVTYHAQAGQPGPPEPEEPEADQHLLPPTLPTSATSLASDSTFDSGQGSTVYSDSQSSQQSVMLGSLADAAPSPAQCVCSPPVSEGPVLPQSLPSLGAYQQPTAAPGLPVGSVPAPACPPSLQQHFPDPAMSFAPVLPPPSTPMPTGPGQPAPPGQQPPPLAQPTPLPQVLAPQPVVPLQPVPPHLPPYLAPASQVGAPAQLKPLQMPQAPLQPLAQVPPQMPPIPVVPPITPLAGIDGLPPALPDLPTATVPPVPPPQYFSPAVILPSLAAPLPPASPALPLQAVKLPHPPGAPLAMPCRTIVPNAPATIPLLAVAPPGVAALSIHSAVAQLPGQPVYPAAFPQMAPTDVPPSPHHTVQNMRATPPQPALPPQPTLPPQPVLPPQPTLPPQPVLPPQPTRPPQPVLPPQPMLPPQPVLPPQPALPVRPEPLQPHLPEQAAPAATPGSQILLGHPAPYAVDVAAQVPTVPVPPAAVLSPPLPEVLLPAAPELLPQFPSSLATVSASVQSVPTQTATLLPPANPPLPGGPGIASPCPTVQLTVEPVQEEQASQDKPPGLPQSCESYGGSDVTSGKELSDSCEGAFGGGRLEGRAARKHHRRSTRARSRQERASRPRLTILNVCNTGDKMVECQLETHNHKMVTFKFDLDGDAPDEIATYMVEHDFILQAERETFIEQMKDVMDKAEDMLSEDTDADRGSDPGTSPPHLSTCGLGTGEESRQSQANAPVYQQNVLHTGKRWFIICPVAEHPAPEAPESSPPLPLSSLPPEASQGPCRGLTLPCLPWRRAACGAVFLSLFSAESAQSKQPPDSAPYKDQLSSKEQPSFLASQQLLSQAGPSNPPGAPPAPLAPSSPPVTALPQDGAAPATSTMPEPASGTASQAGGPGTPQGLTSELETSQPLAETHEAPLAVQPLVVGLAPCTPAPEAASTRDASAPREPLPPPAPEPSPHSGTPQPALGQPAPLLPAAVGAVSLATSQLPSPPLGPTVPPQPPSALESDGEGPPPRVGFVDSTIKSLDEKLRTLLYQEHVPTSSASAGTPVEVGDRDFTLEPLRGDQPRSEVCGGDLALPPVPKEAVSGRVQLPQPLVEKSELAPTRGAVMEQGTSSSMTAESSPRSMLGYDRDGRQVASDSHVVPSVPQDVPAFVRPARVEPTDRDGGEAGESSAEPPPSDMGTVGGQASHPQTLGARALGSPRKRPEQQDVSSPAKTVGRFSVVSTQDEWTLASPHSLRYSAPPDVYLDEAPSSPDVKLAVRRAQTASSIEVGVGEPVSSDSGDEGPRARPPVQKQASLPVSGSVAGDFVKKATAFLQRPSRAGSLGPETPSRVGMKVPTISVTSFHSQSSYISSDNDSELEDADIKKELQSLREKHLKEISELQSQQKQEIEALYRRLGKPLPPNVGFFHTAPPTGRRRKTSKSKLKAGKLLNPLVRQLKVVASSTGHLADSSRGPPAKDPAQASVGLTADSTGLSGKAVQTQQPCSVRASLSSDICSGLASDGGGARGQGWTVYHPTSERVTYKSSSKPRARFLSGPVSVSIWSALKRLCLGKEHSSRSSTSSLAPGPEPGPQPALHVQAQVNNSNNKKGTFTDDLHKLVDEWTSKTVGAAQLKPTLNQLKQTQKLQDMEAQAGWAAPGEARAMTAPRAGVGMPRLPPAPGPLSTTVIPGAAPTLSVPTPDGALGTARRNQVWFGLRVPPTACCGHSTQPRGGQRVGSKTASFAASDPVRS
High affinity nerve growth factor receptor (Homo sapiens), sequence (P04629 33-796 limits assumed): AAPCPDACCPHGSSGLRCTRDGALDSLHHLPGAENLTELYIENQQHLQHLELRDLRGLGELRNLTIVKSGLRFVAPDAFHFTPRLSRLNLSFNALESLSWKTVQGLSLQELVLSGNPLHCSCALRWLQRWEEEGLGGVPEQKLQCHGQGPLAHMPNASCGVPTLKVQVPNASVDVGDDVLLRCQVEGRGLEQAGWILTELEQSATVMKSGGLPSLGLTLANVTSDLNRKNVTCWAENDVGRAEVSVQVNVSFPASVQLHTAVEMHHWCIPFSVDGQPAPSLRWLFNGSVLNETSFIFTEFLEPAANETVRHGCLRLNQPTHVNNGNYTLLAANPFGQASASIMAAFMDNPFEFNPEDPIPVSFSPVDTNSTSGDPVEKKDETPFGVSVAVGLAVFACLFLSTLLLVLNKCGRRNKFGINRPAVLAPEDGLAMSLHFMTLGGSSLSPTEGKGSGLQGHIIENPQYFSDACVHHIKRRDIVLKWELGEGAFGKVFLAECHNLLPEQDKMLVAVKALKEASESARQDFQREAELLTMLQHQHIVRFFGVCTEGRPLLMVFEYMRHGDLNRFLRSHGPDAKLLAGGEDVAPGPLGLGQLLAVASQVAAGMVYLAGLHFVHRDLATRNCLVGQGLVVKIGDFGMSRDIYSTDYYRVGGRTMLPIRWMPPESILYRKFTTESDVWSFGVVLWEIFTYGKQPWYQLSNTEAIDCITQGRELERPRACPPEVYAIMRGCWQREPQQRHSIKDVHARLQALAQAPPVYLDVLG

As for `COc1cc2nccc(Oc3ccc(NC(=S)NC(=O)c4ccccc4C)cc3)c2cc1OC`, the residual activity (as a rule, the signal under treatment as a percentage of the control signal) in [1] amounted to 93%; in experiment [2], 76%; in [3] it was 81%; in experiment [4], 79%; in experiment [5], 36%; in [6], 33%. For the same molecule, the residual activity in experiment [7] is 13%; in experiment [8], 44%; in [9], -1%; in [10], 54%; in [11], 25%; in experiment [12], 88%. Further, the residual activity in experiment [13] was 37%; in [14] it was 101%; in experiment [15] it was 93%; in experiment [16] it was 99%; in [17] it was 76%; in [18], 93% (inactive). Moreover, the residual activity in [19] was 90%; in [20] it was 76% (inactive).

Take `O=c1cc(N2CCNCC2)oc2c(-c3ccccc3)cccc12`: the residual activity turned out to be 101% in experiment [1]; 93% in experiment [2]; 82% in experiment [3]; 80% in experiment [5]; 69% in experiment [6]; 78% in [7]. For the same molecule, the residual activity in experiment [13] was 98%; in [14], 100%; in [15], 95%; in experiment [16] it was 101%; in [17], 92%; in experiment [18] it was 95% (inactive). Also, in experiment [19], the residual activity amounted to 90%.

With `Cn1sc(=O)n(Cc2ccccc2)c1=O`, the residual activity in experiment [1] came out at 63%; in experiment [2] it was 80%; in experiment [3], 84%; in experiment [4], 97%; in experiment [5] it was 75%; in [8], 81%. For the same molecule, the residual activity is 68% in [9]; 83% in experiment [12]; 88% in experiment [13]; 90% in experiment [14]; 93% in experiment [15]; 92% in experiment [16]. In addition, the residual activity in experiment [17] was 92%; in [18] it was 98% (inactive); in experiment [19] it was 90%; in experiment [20], 96% (inactive).

For `O=C1NC(=O)C(c2cn(CCCO)c3ncccc23)=C1c1cnccn1`, the residual activity turned out to be 97% in experiment [1]; 84% in experiment [2]; 59% in experiment [3]; 91% in experiment [4]; 73% in experiment [5]; 95% in experiment [6]. Besides, the residual activity in experiment [7] amounted to 94%; in experiment [8], 80%; in [9], 64%; in experiment [10] it was 87%; in experiment [11] it was 90%; in experiment [12], 82%. In addition, the residual activity in experiment [13] amounted to 86%; in experiment [16] it was 93%; in experiment [17], 92%.

On to `O=S(=O)(NCCNC/C=C/c1ccc(Br)cc1)c1cccc2cnccc12`, for which the residual activity in [1] worked out at 100%; in [2], 67%; in experiment [7], 69%; in experiment [9] it was 78%; in [12] it was 74%; in experiment [13], 61%.

Regarding `O=C1C(Cl)=C(N2C(=O)CCC2=O)C(=O)c2ccccc21`, the residual activity was 101% in [1]; 79% in experiment [2]; 80% in [3]; 90% in experiment [4]; 79% in [5]; 71% in [7]. For the same molecule, the residual activity in experiment [8] worked out at 89%; in [9] it was 68%; in experiment [10], 85%; in experiment [11] it was 93%; in experiment [12], 76%; in experiment [13] it was 87%. Moreover, the residual activity in experiment [16] is 87%; in experiment [17] it was 97%; in [18], 93% (inactive); in [19], 98%; in experiment [20], 89% (inactive).
